Data taken from PubChem BioAssay (NCATS).
Several values for one entry are separate records, joined by “and”; a condition that tells them apart may be missing. Equal values may be shown once. Records with an inconclusive call do not appear. A call without a number means that no potency is given here. A structure can be active in one record and inactive in another. Activity calls are given as the source filed them. Calls come from the whole dose curve; as a rule, active = well fitted curve in the direction sought with a large enough effect; inconclusive = small, poorly fitted or top-dose-only effect, or another doubt; inactive = no such curve, though single readings can be large; an effect the other way counts as inactive or inconclusive.

Key:
[1] = P-glycoprotein substrates identified in KB-3-1 adenocarcinoma cell line, qHTS therapeutic library screen (AID 1346986); details: KB-3-1 parental cells viability, CellTiter-Glo, 72 h; series mostly up to 44.5 µM; note: nearly all actives have a fitted effect of over 60% in size;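 note: potency is the fitted concentration of half-maximal effect; potency is for cytotoxicity meaning loss of cell viability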
Procedure, shortened: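 72 h cell-killing screen, 500 cells/well, CellTiter-Glo luminescence. Paired lines KB-3-1/KB-8-5-11; P-gp dependence checked by tariquidar co-treatment and HEK-293 MDR-19 versus empty-vector cells.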

[2] = P-glycoprotein substrates identified in KB-8-5-11 adenocarcinoma cell line, qHTS therapeutic library screen (AID 1346987); details: KB-8-5-11 (P-gp overexpressing) viability, CellTiter-Glo, 72 h; series mostly up to 44.5 µM; note: nearly all actives have a fitted effect of over 65% in size; note: potency is the fitted concentration of half-maximal effect
Procedure, shortened: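 Luminescence from CellTiter-Glo, read 5 min after addition, quantified survival of KB-8-5-11 (P-gp-overexpressing) cells exposed to compounds for 72 h. AC50 was derived from concentration-response curves.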

[3] = NS1 protein of Zika virus - qHTS assay to identify small molecule inhibitors in human HEK 293 cells (AID 1347053); details: HEK293 ZIKV MR766 infection, NS1 TR-FRET, 24 h; series mostly up to 46.1 µM; note: nearly all actives have a fitted effect of over 55% in size
Procedure, shortened: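 TR-FRET signal from two anti-ZIKV NS1 antibodies quantified NS1 in HEK 293 cells 24 h after MR766 infection at MOI = 0.5; compounds were added 1 h before virus. Uninfected cells and infected cells defined the NS1 normalization range.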

SMILES	Potency [1]	Potency [2]	Potency [3]
Cc1cc(NC(=O)Nc2ccc(N(C)C)cc2)c2cc(F)cc(F)c2n1	inactive	inactive	
CN(C)c1ccccc1CN1CCCN(Cc2ccccc2N(C)C)C1c1ccncc1	inactive	inactive	
COc1cccc(OC)c1-c1cc(C(=O)NC2(C(=O)O)C3CC4CC(C3)CC2C4)nn1-c1ccnc2cc(Cl)ccc12 (stereo not given)	inactive	inactive	
COc1ccc2ccc(=O)oc2c1CC=C(C)C	inactive	inactive	
CSc1cccc(Nc2ncc3cc(-c4c(Cl)cccc4Cl)c(=O)n(C)c3n2)c1	2.06 µM (active)	inactive and 1.3 µM (active)	
COc1ccc(Cn2ccc3ccc(C(=O)NO)cc32)cc1	inactive		
CCC(=O)N1CCN(c2ccc(-n3c(=O)ccc4cnc5ccc(-c6cnc7ccccc7c6)cc5c43)cc2C(F)(F)F)CC1	0.075 µM (active)	41.8 nM (active) and 133 nM (active)	
CN1CCN(c2cccc(Nc3nc4c(-c5ccc(S(C)(=O)=O)cc5)cccn4n3)c2)CC1	inactive and 23.1 µM (active)	inactive and 20.6 µM (active)	
COc1cc2nccc(Oc3ccc(NC(=O)Nc4ccc(F)cc4F)c(F)c3)c2cc1OC	7.31 µM (active)	7.31 µM (active)	
COc1nccc(-c2c(-c3ccc(F)cc3)ncn2C2CCNCC2)n1	inactive	inactive	
Nc1ncnc2c1ncn2[C@@H]1O[C@H](CO)[C@@H](O)[C@@H]1O	inactive	inactive	inactive
CC(C)CN(C[C@H](O)[C@H](Cc1ccccc1)NC(=O)O[C@H]1CCOC1)S(=O)(=O)c1ccc(N)cc1	inactive	inactive	inactive
